Tests used:
Experiment in all cases: PBM binding z-score (relative to random genomic background probes); higher = stronger binding; sequences stand for … in GC…GCGATTGACAGCGTAGAATGAAGG
[1] = test system: FXR:RXRa (NR concentration 270 nM, RXRa partner concentration 90 nM)
Summary of the method: (§1)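 Each nuclear receptor dimer, without ligand, was incubated for 1 h on custom Agilent 4×180K protein-binding microarrays. Binding was detected with antibodies against each partner (one per run), and scanned fluorescence was regression-normalized. The binding z-scores are referenced to random human genomic background probes.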

[2] = test system: LXRa:RXRa (NR concentration 270 nM, RXRa partner concentration 90 nM)
Summary of the method: as §1

[3] = test system: LXRa homodimer (NR concentration 270 nM)
Summary of the method: as §1

[4] = test system: LXRb:RXRa (NR concentration 270 nM, RXRa partner concentration 90 nM)
Summary of the method: as §1

[5] = test system: PPARa:RXRa (NR concentration 270 nM, RXRa partner concentration 90 nM)
Summary of the method: as §1

[6] = test system: PPARg:RXRa (NR concentration 180 nM, RXRa partner concentration 90 nM)
Summary of the method: as §1

[7] = test system: PPARg:RXRa 270nM:90nM, anti-RXR (NR concentration 270 nM, RXRa partner concentration 90 nM)
Summary of the method: as §1

[8] = test system: PPARg:RXRa 30nM:10nM, anti-RXR (NR concentration 30 nM, RXRa partner concentration 10 nM)
Summary of the method: as §1

[9] = test system: PPARg:RXRa 90nM:30nM, anti-RXR (NR concentration 90 nM, RXRa partner concentration 30 nM)
Summary of the method: as §1

[10] = test system: PPARg:RXRa DBDmut IVT, anti-RXR (DBD mutation: RXRa K156A/R161A, NR concentration 270 nM, RXRa partner concentration 90 nM)
Summary of the method: as §1

[11] = test system: PPARg:RXRa IVT, anti-PPARg (NR concentration 270 nM, RXRa partner concentration 90 nM)
Summary of the method: as §1

[12] = test system: PPARg homodimer (NR concentration 180 nM)
Summary of the method: as §1

[13] = test system: PXR:RXRa (NR concentration 270 nM, RXRa partner concentration 90 nM)
Summary of the method: as §1

[14] = test system: PXR homodimer (NR concentration 270 nM)
Summary of the method: as §1

[15] = test system: RARa:RXR (NR concentration 270 nM, RXRa partner concentration 90 nM)
Summary of the method: as §1

[16] = test system: RARa homodimer (NR concentration 270 nM)
Summary of the method: as §1

[17] = test system: RARb:RXRa (NR concentration 270 nM, RXRa partner concentration 90 nM)
Summary of the method: as §1

[18] = test system: LXRb homodimer (NR concentration 270 nM)
Summary of the method: as §1

[19] = test system: PPARg DBDmut:RXRa IVT, anti-PPARg (DBD mutation: PPARg1 K132A/R137A, NR concentration 270 nM, RXRa partner concentration 90 nM)
Summary of the method: as §1

[20] = test system: PPARg DBDmut IVT, anti-PPARg (DBD mutation: PPARg1 K132A/R137A, NR concentration 270 nM)
Summary of the method: as §1

Sequence	PBM binding z-score [1]	PBM binding z-score [2]	PBM binding z-score [3]	PBM binding z-score [4]	PBM binding z-score [5]	PBM binding z-score [6]	PBM binding z-score [7]	PBM binding z-score [8]	PBM binding z-score [9]	PBM binding z-score [10]	PBM binding z-score [11]	PBM binding z-score [12]	PBM binding z-score [13]	PBM binding z-score [14]	PBM binding z-score [15]	PBM binding z-score [16]	PBM binding z-score [17]	PBM binding z-score [18]	PBM binding z-score [19]	PBM binding z-score [20]
TAGAGTAGGTTACGGGGGCATTCAGGGATGAAGA	2.76	3.19	1.55	5.06	4.61	7.4	6.43	4.51	5.78	5.84	6.92	2.22	3.17	2.11	3.35	1.56	2.85			
CTATGGAGGTTAAGGGGGTCATTCAGTTTGAAAG	6.34	5.63	4.04	6.44	6.28	6.41	6.6	3.97	5.74	4.65	6.42	4.29	6.58	12.7	6.29	2.33	4.01			
TCGAGGAGGTTACGGGGGCATTCAGGGATGAAGA	5	3.99	0.868	5.71	5.33	6.77	5.92	4.08	5.24	3.43	5.82	2.53	4.07	2.7	4.4	0.971	3.42			
TCGAGTAGGTTACGGGGGCATTGAGGGATGAAGA	2.37	2.69	0.404	4.67	4.31	6.35	5.59	3.59	5.05	5.26	6.02	2.89		1.71		0.325	2.69			
CCGATTAGGTTACGAGGGGGCATTCAGTGCGAAT	2.54	7.34	1.59	6.42	3.29	1.45	2.96	0.437	2.32	3.12	3.4	1.22	4.69	3.98	2.28	0.441	2.49			
TCGAGTAGGTTACTGGGGCATTCAGGGATGAAGA	0.441	0.372	-0.186	0.462	3.51	4.99	4.53	2.29	3.46	5.34	6.18	0.888		-0.522	0.925	-0.357	1.08			
CTATGTAGGTTAAGGGGGTCACTCAGTTTGAAAG	4.57	4.36	1.65	5.87	5.91	8.64	7.98	6.23	8.19	7.55	7.88	6	5.64	10.5	5.73	3.18	3.61			
CCGAGCAGGTTACGAGGGGGCATTCAGTGCGAAT	2.35	7.31	1.46	6.07	3.01	0.89	1.95	0.464	1.36	1.69	2.54	1.34	5.19	4.97	3.16	0.223	2.22			
CTATGTAGGTTAAGGGGGTCAGTCAGTTTGAAAG	3.26	3.55	1.38	5.26	5.54	8.01	7.42	5.06	7.09	7.45	7.33	3.02	4.52	6.85	4.15	0.767	3.2			
CTATGTAGGTTAATGGGGTCATTCAGTTTGAAAG	5.79	5.31	3.46	5.41	6.23	7.9	7.12	4.64	6.55	7.34	7.83	3.7		13.3	6.66	1.57	3.3			
CCGAGTAGGTCACGAGGGGGCATTCAGTGCGAAT	6.09	6.71	1.59	6.56	5.66	7.8	7.12	4.32	6.72	6.96	7.42	2.44		4.34	4.38	1.07	4.58			
TCGAGTAGGTTATGGGGGCATTCAGGGATGAAGA	1.82	2.24	0.602	4.74	3.71	4.86	4.86	2.99	4.23	3.92	5.17	1.07	2.72	1.87	2.72	0.33	2.13			
CCGAGTAGGTTACGAGGGCGCATTCAGTGCGAAT	0.0416	1.77	-0.35	0.425	1.72	2.6	2.55	-0.0123	1.62	4.97	4.85	-0.00528	0.483	-0.379		-0.752	1.29			
CCGCGTAGGTTACGAGGGGGCATTCAGTGCGAAT	2.11	7.21	1.61	6.37	3.17	0.847	2.86	0.411	2.18	1.02	2.43	1.12	4.76	4.05		-0.311	2.14			
TCGAGTAGCTTACGGGGGCATTCAGGGATGAAGA	1.64	1.5	0.141	3.47	2.12		2.1	2.18	2.37	1.25	2.26	0.346	2.21	1.09	1.47	-0.926	0.94			
TCGAGTAGGTTACGGGGGCACTCAGGGATGAAGA	2.26	2.67	0.365	4.7	4.43	6.44	6.05	3.54	5.14	4.71	6.2	2.56	2.71	0.594	3.05	-0.263	2.65			
CCGAGTAGGTTACGAGGGGGCATACAGTGCGAAT	2.06	6.92	1.29	6.04	3.52	2.73	3.69	1.1	2.54	4.86	4.23	2.45	4.27	2.55	3.03	1.01	2.15			

Sequence	PBM binding z-score [1]	PBM binding z-score [2]	PBM binding z-score [3]	PBM binding z-score [4]	PBM binding z-score [5]	PBM binding z-score [6]	PBM binding z-score [7]	PBM binding z-score [8]	PBM binding z-score [9]	PBM binding z-score [10]	PBM binding z-score [11]	PBM binding z-score [12]	PBM binding z-score [13]	PBM binding z-score [14]	PBM binding z-score [15]	PBM binding z-score [16]	PBM binding z-score [17]	PBM binding z-score [18]	PBM binding z-score [19]	PBM binding z-score [20]
TCGAGTAGGTTACGGGGGCATTCAGGGATGAAGA	2.79	2.81	0.777	5.02	4.38	5.95	5.71	3.3	5.07	4.99	5.99	1.92		1.53	2.98	1.5	2.61			
TCGAGTAGGTTACGGGGGCATTCTGGGATGAAGA	2.21	2.51	0.493	5.03	4.23	6.17	5.55	3.42	4.95	5.04	5.91	1.3	2.85	1.48	2.92	-0.159	2.27			
TCGAGTAGGTTACGGGGGCATGCAGGGATGAAGA	2.17	2.53	0.37	4.94	4.27	6.15	5.69	3.6	4.99	5.07	5.87	1.59	2.75	0.876	2.91	0.522	2.5			
CTATGTAGGTTAAGGGGGTCATTCAATTTGAAAG	5.04	4.74	2.45	6.26	6.18	8.92	7.74	5.91	8.06	7.02	7.79	5.83	5.67	3.88	5.82	1.49	3.55			
CCGAGTAGGTTACGAGGGGGCATTCATTGCGAAT	2	6.78	1.16	6.12	3.42	2.64	3.26	1.35	2.85	4.44	4.49	1.17	4.23	0.535	2.77	0.224	1.94			
CTATGTAGGTTAAGGGGGTCATTCACTTTGAAAG	5.19	5.06	2.92	6.16	5.91	8.46	8.03	5.89	8.28	7.7	7.41	3.47	5.59	4.83	5.77	1.84	3.4			
TCGAGTAGGTTACGGGGGCATCCAGGGATGAAGA	2.12	2.55	0.293	4.73	4.35	6.04	6.05	3.04	5.24	5.07	5.83	2.37		1.02	3.31	0.18	2.46			
CTATGTAGGTTAACGGGGTCATTCAGTTTGAAAG	5.18	5.6	2.97	5.87	6.19	7.77	6.92	4.45	6.47	7.65	7.78	2.41		12.2	6.06	0.661	3.57			
CCGAGTACGTTACGAGGGGGCATTCAGTGCGAAT	1.3	3.11	0.927	4.03	2.23	0.00178	0.968	-0.231	0.521	0.709	1.25	1.37	3.35	6.19	2.07	0.384	1.29			
CCGAGTAAGTTACGAGGGGGCATTCAGTGCGAAT	0.776	3.84	0.71	3.69	1.99	-0.0159	1.15	0.0165	0.85	0.778	0.899	0.949		4.68	2.13	0.219	1.09			
TCGAGTGGGTTACGGGGGCATTCAGGGATGAAGA	2.78	3.03	1.26	5.08	4.26	5.66	5.53	3.59	4.84	4.62	6.37	1.92	3.59	2.12	3.12	1.12	2.46			
CTATGTAGCTTAAGGGGGTCATTCAGTTTGAAAG	4.38	4.44	3.06	6.2	5.27	3.24	4.6	2.16	3.67	2.86	4.78	3.12	5.52	10	5.18	1.84	3.33			
ACTAGTTGGTCAGCTGAGGTCACACAAAATTCGG	4.18	3.22	2.26		3.85	1.45	2.46	0.399	1.64	1.6	2.89	3.4	5.63	2.18	4.78	1.17	3.87	0.719	0.792	0.409
ACTAGTTGGTCAGCTGAGGTAACACACAATTCGG	1.15	-0.066	0.00608		0.41	0.76	0.156	0.214	-0.00453	1.07	1.11	0.0938	0.509	-0.174	1.3	-0.362	1.03	0.472	0.194	0.609
CCCAGTAGGTTACGAGGGGGCATTCAGTGCGAAT	2.52	7.2	1.48	6.4		3.75	4.46	1.62	3.59	5.3	5.49	1.71	4.89	5.08	2.68	0.297	2.2			
ATGGAAAGGTCGTGAGGTGAGTATACAGAAAGGC	5.97	4.01	0.412		5.3	4.74	4.66	1.89	3.12	0.309	2.67	2.23	3.42	1.13	4.64	1.17	4.41	1.01	0.977	1.59
